The campaign covered roughly 220,000 compounds. About 770 (0.35%) were called active. Many of the other results were omitted from the sample, so actives are more common in it than they were. Values without a mark were called inactive. Cut-off read from the data, not from the text of the source: active = activation above about 11%; inactive = the rest.
The compounds below were run against Sphingosine 1-phosphate receptor 4 (Homo sapiens) (UniProt O95977) (assay: S1P4 receptor agonists, primary screen, cell-based (AID 1509;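 note: 0% = DMSO vehicle and 100% = reference agonist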)). Settings: S1P4-expressing cell line, agonist reporter assay; at 4.98 µM; active compounds read high.
Sequence of Sphingosine 1-phosphate receptor 4 (Homo sapiens) (O95977 whole entry, looked up): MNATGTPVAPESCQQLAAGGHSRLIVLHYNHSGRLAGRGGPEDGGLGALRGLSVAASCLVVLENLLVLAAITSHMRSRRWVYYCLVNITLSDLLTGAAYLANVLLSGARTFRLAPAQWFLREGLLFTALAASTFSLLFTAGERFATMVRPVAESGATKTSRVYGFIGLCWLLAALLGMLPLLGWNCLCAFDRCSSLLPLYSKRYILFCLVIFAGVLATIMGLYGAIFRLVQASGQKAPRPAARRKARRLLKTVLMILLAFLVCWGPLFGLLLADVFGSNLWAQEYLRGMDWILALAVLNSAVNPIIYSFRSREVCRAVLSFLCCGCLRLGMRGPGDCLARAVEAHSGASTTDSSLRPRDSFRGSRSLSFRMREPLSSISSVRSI

Row | Compound | activation
1 | O=c1[nH]c(=O)n(-c2ccc(F)cc2)c(O)c1C=NCCN1CCCCC1 | 0.64%
2 | O=c1[nH]c(CN2CC=C(c3ccccc3)CC2)nc2scc(-c3cccs3)c12 | 0.84%
3 | NCC(O)c1ccc(O)cc1 (stereo not given) | 1.71%
4 | Cc1cccc(-n2c(O)c(C=NC34CN5CN(CN(C5)C3)C4)c(=O)[nH]c2=O)c1 | -0.41%
5 | CC(C)N(CC#CCC1(O)c2ccccc2-c2ccccc21)C(C)C | 16.1% (active)

— PubChem BioAssay AID1509 (The Scripps Research Institute Molecular Screening Center, 2009)
